Laboratory results taken from PubChem BioAssay (Tox21).
Inconclusive results are not listed. Some structures have more than one record in an assay (separate samples or runs), and their calls can disagree. Activity calls are given as the source filed them. The call rests on the fitted dose curve; in most records, active means well fitted cell-killing curve with a large enough effect in the repeat runs; inconclusive means weak or mixed curves, or effect the other way; inactive means flat fitted curve, though single readings scatter.

Assay: qHTS RealTime-Glo MT Cell Viability Assay in HEK293 cells - 16 hour (AID 1224872); further: nearly all actives have a fitted effect of over 50% in size
Conditions: RealTime-Glo luminescence; series mostly up to 76.8 µM
From the text: National Center for Advancing Translational Sciences [NCATS]
NIH Chemical Genomics Center [NCGC]
U.S. Environmental Protection Agency [EPA]
National Institutes of Environmental Health Sciences [NIEHS]
National Toxicology Program [NTP]
U.S. Food and Drug Administration [FDA]
Measure of cell viability is critical in the cell-base assay. Analysis of cell viability is necessary for the characterization of cell responses to cytotoxic drugs and environmental stress. A RealTime-Glo MT Cell Viability Assay to monitor cell viability in real time of continues cell culture during 40 hours of compound treatment was used to screen Tox21 10K library compounds in Hek293 cells. The RealTime-Glo MT Cell Viability Assay is a nonlytic, homogeneous, bioluminescent method to measure cell viability in real time using a simple, plate-based method. The assay involves adding NanoLuc luciferase and a cell-permeant prosubstrate to cells in culture. Viable cells reduce the proprietary prosubstrate to generate a substrate for NanoLuc luciferase. This substrate diffuses from cells into the surrounding culture medium, where it is rapidly used by the NanoLuc Enzyme to produce a luminescent signal. The signal correlates with the number of viable cells, making the assay well suited for cytotoxicity studies.
Tox21 Assay Protocol Summary:
The mixture of Hek293 cell suspension and reagents were dispensed at 600cells/6 ul/well in 1536-well tissue culture treated black solid bottom plates using a Multidrop dispenser. After the assay plates were incubated at a 37 C/5% CO2 incubator for 5 hours, 23 nL of compounds dissolved in DMSO, positive and negative controls was transferred to the assay plate by a pintool work station. The plates were incubated at 37 C for 40 hours. The luminescence intensity were measured at 0h, 8h, 16h, 24h, 32h and 40h time points using ViewLux plate reader during compound treatment.
Potency means the concentration at half of the fitted maximal effect.

Compound	Potency
NNC(=O)c1ccccc1	inactive
[Cl][Sb]([Cl])[Cl]	inactive
CC1(C)CN=C(NN=C(/C=C/c2ccc(C(F)(F)F)cc2)/C=C/c2ccc(C(F)(F)F)cc2)NC1	49 µM (active)
CCc1nn(C)c(C(=O)NCc2ccc(C(C)(C)C)cc2)c1Cl	0.0871 µM (active)
O=[N+]([O-])c1ccc(Oc2ccc(C(F)(F)F)cc2[N+](=O)[O-])cc1	19.5 µM (active)
CC(=O)OC1(c2ccccc2)CCN(CCc2ccccc2)CC1	25.1 µM (active)
S=C=Nc1cccc2ccccc12	inactive
CC(O)C#N (stereo not given)	inactive
CCCCCCCCCCCCCC[P+](CCCCCC)(CCCCCC)CCCCCC (tested in a mixture with another compound)	13.8 µM (active)
COc1ccc(/C(=C/C(=O)N2CCOCC2)c2ccc(Cl)cc2)cc1OC	inactive
Clc1ccc(C(c2ccccc2Cl)C(Cl)(Cl)Cl)cc1 (stereo not given)	49.3 µM (active) and inactive
COP(N)(=S)OC	inactive
[Hg+2].[I-].[I-]	3.47 µM (active)
C[CH2][Hg][N]1C(=O)C2C(C1=O)C1(Cl)C(Cl)=C(Cl)C2(Cl)C1(Cl)Cl (stereo not given)	2.61 µM (active)
CC(C)(C)C(O)C(Oc1ccc(-c2ccccc2)cc1)n1cncn1 (stereo not given)	49 µM (active)
O=C(NC(=O)c1c(F)cccc1F)Nc1cc(Cl)c(OC(F)(F)C(F)F)c(Cl)c1	inactive
CCCCOCN(C(=O)CCl)c1c(CC)cccc1CC	inactive
CN(C)S(=O)(=O)N(SC(F)(Cl)Cl)c1ccccc1	4.9 µM (active)
c1ccc(OCC2CO2)cc1 (stereo not given)	inactive
CC(C)(c1ccc(O)c(-c2ccccc2)c1)c1ccc(O)c(-c2ccccc2)c1	21.9 µM (active)

Compound	Potency
CCc1cc(C)cc(CC)c1-c1c(OC(=O)C(C)(C)C)n2n(c1=O)CCOCC2	inactive
C[C@]12Cc3nonc3C[C@@H]1CC[C@@H]1[C@@H]2CC[C@@]2(C)[C@H]1CC[C@]2(C)O	19 µM (active)
C=CC(=O)OCC(COC(=O)C=C)(COC(=O)C=C)COC(=O)C=C	3.89 µM (active)
CN(C)CCc1c[nH]c2ccc(O)cc12	inactive
Cc1cccc(OP(=O)(Oc2cccc(C)c2)Oc2cccc(C)c2)c1	inactive
CCCN(CCC)c1c([N+](=O)[O-])cc(S(N)(=O)=O)cc1[N+](=O)[O-]	16.5 µM (active)
Cn1[nH]nnc1=S	inactive
BrC(Br)C(Br)(Br)Br	43.9 µM (active)
CC1CCC(C(C)C)C(OC(=O)c2ccccc2N)C1 (stereo not given)	34.2 µM (active)
N#CCCC(Br)(C#N)CBr (stereo not given)	38.9 µM (active)
N#CCCO	inactive
Oc1c(Cl)c(Cl)cc(Cl)c1Cl	47.6 µM (active)
CC(=O)O[C@H]1CC[C@@]2(C)C(=CC[C@@H]3[C@@H]2CC[C@]2(C)C(=O)CC[C@@H]32)C1	49 µM (active)
Oc1ccc(C2(c3ccc(O)cc3)c3ccccc3-c3ccccc32)cc1	49 µM (active)
O=[N+]([O-])c1c2ccccc2cc2ccccc12	inactive
CC(C)(COCC1CO1)COCC1CO1 (stereo not given)	inactive
Nc1ccccc1C(=O)OC/C=C/c1ccccc1	24.6 µM (active)
[Cl][Sn]([c]1ccccc1)([c]1ccccc1)[c]1ccccc1	0.293 µM (active)
C[As+](C)(C)CC(=O)[O-]	inactive
CCOCn1c(-c2ccc(Cl)cc2)c(C#N)c(Br)c1C(F)(F)F	6.16 µM (active)
